Most compounds without a hit are left out; they make up all but 2.6% or so of the library.
BRCA1 expr up: increases BRCA1 expression; 380,000 compounds, 1.1% hits; MCF7-BRCA1-FFLuc reporter, luminescence, 48 h; response scale: scaled: vehicle 0%, 10 µM genistein 100%; Potency, µM (top dose mostly 46.1 µM), most hits filed as activators; further: nearly all actives have a fitted effect of over 80% in size
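48 h compound treatment of MCF7-BRCA1-FFLuc cells (phenol-red free MEM, 37 °C), then 15 min with luciferase substrate and luminescence imaging.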
GLP1R cytotox: cytotoxicity counter-screen for GLP-1 receptor inverse agonists; HEK293 cAMP-luciferase reporter cells, luminescence, 24 h; Potency, µM (highest dose often 38.3 µM), most hits filed as inhibitors; 410,000 compounds, 0.13% hits;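 further: loss of luciferase light is scored as toxicity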
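1536-well qHTS counterscreen of the MLSMR; 200 cells/uL, 12 h pre-incubation, 23 nL cpd, 24 h at 37 deg C 5% CO2, luciferase detection reagent, 12 min RT, luminescence. Inhibition = undesired.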
GLP1R inv ag: inverse agonists of human GLP-1 receptor; Potency, µM (titrated, usually from 38.3 µM), hits mostly inhibitors; AID 624417; HEK293 GLP-1R CRE-luciferase, luminescence, 24 h; GLP-1R form is constitutively active; 410,000 compounds, 1.6% hits; further: nearly all actives have a fitted effect of over 55% in size
Target sequence (P43220 whole entry, looked up): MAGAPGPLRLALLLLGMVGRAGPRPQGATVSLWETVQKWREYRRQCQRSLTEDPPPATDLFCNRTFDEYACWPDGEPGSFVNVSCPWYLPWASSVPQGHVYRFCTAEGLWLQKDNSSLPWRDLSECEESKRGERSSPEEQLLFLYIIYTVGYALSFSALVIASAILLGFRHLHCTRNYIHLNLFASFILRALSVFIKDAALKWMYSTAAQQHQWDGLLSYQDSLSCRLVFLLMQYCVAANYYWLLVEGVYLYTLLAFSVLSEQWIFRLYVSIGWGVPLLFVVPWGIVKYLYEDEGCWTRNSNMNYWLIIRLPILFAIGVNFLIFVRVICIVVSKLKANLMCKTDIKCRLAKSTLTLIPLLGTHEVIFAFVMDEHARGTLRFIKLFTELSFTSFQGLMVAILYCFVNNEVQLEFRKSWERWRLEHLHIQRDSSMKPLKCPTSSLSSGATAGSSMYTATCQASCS
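Seeding at 200 cells/uL, 12 h culture, 24 hr compound treatment, then luciferase reagent and a luminescence read; cells are HEK293 stably expressing a constitutively active GLP-1R plus cAMP-responsive luciferase.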
GLP-1R agonist: activates the human GLP-1 receptor; Potency, µM (series often up to 45.6 µM), most hits filed as activators; 380,000 compounds, 0.007% hits; AID 624172; HEK293 GLP-1R CRE-luciferase, luminescence, 4-6 h; cells express a hypersensitive GLP-1R form
Numbers stand for hits; n = inactive; u = inconclusive; x = not tested or not shown; [ ] = remark or other dose. The call rests on the fitted dose curve; in most records, active means well fitted curve in the direction sought with a large enough effect; inconclusive means small, poorly fitted or top-dose-only effect, or another doubt; inactive means no such curve, though single readings can be large; an effect the other way counts as inactive or inconclusive.

SMILES | BRCA1 expr up | GLP1R cytotox | GLP1R inv ag | GLP-1R agonist
O=C(CSc1ccccc1C(=O)O)c1ccc(Cl)cc1 | 10µM | n | n | n
Cc1ccc(Nc2ncnc3ccccc23)cc1 | 5.62µM | n | u | n
Cc1cc(C)c(NC(=O)Cn2nnc(-c3ccccc3)n2)c(C)c1 | n | n | n | n
Cc1ccc(NC(=O)N2CCCCCC2)cc1C | u | n | n | n
COc1ccc(NC(=O)CN(C)C(=O)c2cn(-c3ccccc3)nc2-c2cccs2)cc1 | n | n | 11µM | n
O=C(c1c(F)cccc1F)N1CCCC(c2nc(-c3ccc(F)cc3)no2)C1 (centres undefined) | n | n | u | n
NCCNC[C@@H]1COC2(CCCCCCCCCCC2)O1 | n | n | 5.01µM | n
Cc1ccc(OCC(O)Cn2c(=N)n(Cc3ccccc3)c3ccccc32)cc1 (centres undefined) | n | u | 11µM | n
O=[N+]([O-])c1ccc(-c2nc3ccc([N+](=O)[O-])cc3[nH]2)cc1 | n | n | n | n
Cc1cc(C)cc(-n2ncc3c2CCCC3NC(=O)c2cc(C)oc2C)c1 (centres undefined) | n | n | 13µM | n
O=C(/C=C/c1cccc2ccccc12)NCCC1=CCCCC1 | 11µM | n | n | n
COc1ccc(OCCNC(=O)c2cccc(Oc3ccc(C(F)(F)F)cc3[N+](=O)[O-])c2)cc1 | n | u | 4.47µM | n
O=C(Cc1ccccc1)N/N=C/c1ccc2c(c1)OCO2 | 1.3µM | n | n | n
Cc1cc(Br)ccc1NC(=O)CN(C)C(=O)C1CCN(c2ncnc3sc(C)c(C)c23)CC1 | n | n | 3.2µM | n
C(=Nc1ccc(/C=C/c2ccnc3ccccc23)cc1)c1ccco1 | n | x | x | x
S=C(NCCc1ccccc1)Nc1ccccn1 | 10µM | n | u | n
O=C(N/N=C\c1cccc(Cl)c1)c1ccc(Cn2cc(Br)c([N+](=O)[O-])n2)o1 | n | n | u | n
COc1cc(C(=O)O[C@H]2C/C(C)=C/CC[C@]3(C)O[C@@H]3C(O)C2C(C)C)cc(OC)c1OC (some centres undefined) | n | n | u | n
Cc1nc(NC(=O)c2oc3ccccc3c2C)sc1C(=O)N(C)C | 13µM | n | n | n
COc1cc(OC)cc(C(=O)O/N=C(\N)c2ccncc2)c1 | n | n | n | n
COc1ccc(C(CNC(=O)CCNS(=O)(=O)c2ccc(Br)cc2)N2CCCC2)cc1 (centres undefined) | n | n | u | n
CSc1ccccc1OCc1cc(C(=O)NC2CCOC2)no1 (centres undefined) | 13µM | n | n | n
O=C(c1ccc2nc(-c3ccccc3)c(-c3ccccc3)nc2c1)N1CCCCC1 | n | n | 2.5µM | n
COc1ccc(NC(=O)C2=C(C)C(=O)OC23CCC(C)CC3)cc1Cl (centres undefined) | n | n | 7.94µM | n
CCN1CCN(Cc2ccc(NC(=O)Nc3ccccc3)cc2)CC1 | n | n | u | n
SMILES | BRCA1 expr up | GLP1R cytotox | GLP1R inv ag | GLP-1R agonist
CC(C)c1ccc(C2CC(=O)c3cnc(NC(=O)c4ccco4)nc3C2)cc1 (centres undefined) | 10µM | n | u | n
Cc1ccc(NC(=O)/C=C/c2ccc3c(c2)OCO3)nc1 | 1.58µM | n | u | n
COC(=O)c1ccsc1NC(=O)CN1CCN(c2ncccn2)CC1 | n | n | n | n
O=C(O)c1ccccc1N=Nc1ccc(O)cc1 | n | n | n | n
C=Cc1ccc(Cn2c(C)c(CNCc3ccc(SC)cc3)c(C(=O)O)c2C)cc1 | x | n | n | x
CC1(CC(=O)N/N=C/c2cc([N+](=O)[O-])c(O)cc2O)OCCO1 | n | u | u | n
O=C(/C=C/c1ccc2c(c1)OCO2)c1ccc[nH]1 | 7.94µM | n | n | n
COc1cccc(-c2ccc(NC(=O)C3CCCN(Cc4cccc(C)n4)C3)cc2)c1 (centres undefined) | n | u | u | n
CCCCn1nnnc1C(c1ccccc1)N1CCN(c2ccc(F)cc2)CC1 (centres undefined) | n | n | n | n
CCOc1cc(C)c(S(=O)(=O)Nc2ccc(Cl)cn2)cc1C | n | n | n | n
CCc1nc2c(OCc3ccc(F)cc3)cccn2c1N(C)C(=O)c1ccco1 | n | n | n | n
C/C(=N\NC(=O)c1cccc(C)c1O)c1ccc(NC(=O)Cc2ccccc2)cc1 | 5µM | n | n | n
CCCn1c(NCc2cccc(OC)c2O)nc2ccccc21 | 6.3µM | n | n | n
CNC(=S)N/N=C/c1ccc(C(C)C)cc1 | 5µM | u | u | n
COc1ccc(/C=N/NC(=O)c2cccnc2)cc1CN1CCCc2ccccc21 | n | n | 10µM | n
CC(c1nc2ccccc2[nH]1)N(C(=O)C1=NNC(=O)CC1)c1ccccc1 (centres undefined) | n | n | n | n
CCN(CC)CCCn1c2c(c(SCC(=O)Nc3ccc(OC(F)(F)F)cc3)nc1=O)CCC2 | n | n | 3.5µM | n
CCC(C)c1ccccc1NC(=O)CN(C)CCOc1ccc(Cl)cc1 (centres undefined) | n | n | 10µM | n
COc1ccc(Cc2c(-c3ccc(F)cc3)nc3ccc(Br)cn23)c(C)c1 | 8.91µM | n | n | n
CCN(CC)CCCn1c2c(c(SCC(=O)Nc3ccc(C)c(F)c3)nc1=O)CCC2 | n | n | 10µM | n
Cc1cc(C)cc(NC(=S)NCC2CCN(C(C)c3ccccc3)C2)c1 (centres undefined) | n | n | 10µM | n
CCOC(=O)C1=CN(Cc2ccco2)S(=O)(=O)N(C)C1c1ccc2ccccc2c1 (centres undefined) | n | n | 10µM | n
CC(=O)c1ccc2oc3ccccc3c(=O)c2c1 | 7.94µM | n | n | n
NC(=O)c1cccnc1Nc1cccc(F)c1 | n | n | n | n
COc1cccc(/C=C/C(=O)Oc2ccc(C(=O)c3ccc(F)cc3)cc2)c1 | n | n[1.53 µM] | n | n
SMILES | BRCA1 expr up | GLP1R cytotox | GLP1R inv ag | GLP-1R agonist
NC(=O)c1cccc(-c2cnc(N)c(C(=O)c3cccnc3)n2)c1 | n | n | 3.5µM | n
CC(C)(C)NC(=O)CON=C1c2ccccc2-c2ccccc21 | n | n | u | n
Cc1cccc(N2CCN(C(=O)CN3C(=O)COc4ccc(S(=O)(=O)N5CCCC5)cc43)CC2C)c1 (centres undefined) | n | n | n | n
CCN(CC)c1ccc(NC(=O)c2cccc(C)c2OC)c(C)c1 | 4.5µM | n | u | n
CC(C)(C)c1cc(C(=O)N/N=C/c2ccc(O)cc2)n(-c2ccccc2)n1 | n | n | 2µM | n
CC1Cc2cc(S(=O)(=O)NCc3ccccc3Cl)ccc2N1C(=O)C1CCC1 (centres undefined) | x | n | u | x
COc1ccc(N2CCN(C(=O)c3cnn(-c4ccc(OC)cc4)c3C3CCN(C(=O)OC(C)(C)C)CC3)CC2)cc1 | x | n | n | x
CCCCOc1ccc(C2(C)CC(=O)NC2=O)cc1 (centres undefined) | 13µM | n | n | n
CC(=O)Nc1ccc(-c2ccnc3c2CC(C(=O)NCc2ccco2)O3)cc1 (centres undefined) | n | n | n | n
CCn1c(COc2ccccc2C)nc2ccccc21 | 7.9µM | n | u | u
Cc1ccc(NC(=O)Cn2c(=O)n(CCC(=O)NCc3ccccc3Cl)c(=O)c3ccccc32)cc1 | n | n | n | n
CCc1ccccc1Nc1nn2c(=O)c3ccc(C(=O)NC(C)c4ccccc4)cc3nc2s1 (centres undefined) | n | n | 5.6µM | n
COc1ccc(C(=O)/C=C/c2ccccc2)c(OC)c1 | n | n | 10µM | n
CCCCCC(=O)Nc1ccccc1N1CCOCC1 | n | n | n | n
